Compounds without any hit were thinned out: in the full panel of roughly 83,000, 20% have a hit.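 Cell lines were cultured in 96-well plates, exposed to a single compound concentration, and assessed for percent growth 48 hours later.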 Active and inactive are the calls of the source. Rule for the calls: active = growth percent below 10; inactive = the rest.

The test concerns MDA-MB-468 breast. The test can be described thus: NCI-60 one-dose screen, 48 h (100 = growth as untreated, 0 = no growth, -100 = all killed). Particulars: 10 µM unless noted.
On to `COc1cc(Nc2ncc(F)c(Nc3ccc4c(n3)NC(=O)C(C)(C)O4)n2)cc(OC)c1OC`, for which the growth is 27.7% (inactive). As for `COc1ccc(-c2c(N)n[nH]c2-c2ccc(Cl)cc2O)cc1OC`, the growth was 84.1% (inactive). Regarding `COc1ccc(-c2cnnn2-c2nonc2-n2cccc2)cc1OC`, the growth was 40.1% (inactive).

Regarding `COc1ccc(-c2cnc(-c3ccc(F)cc3)[nH]2)cc1`, the growth is 90.3% (inactive). Consider `Cc1cccc2c(=O)c3c(sc12)c(NCCCN)nc1ccccc13`, for which the growth is -38.5% (active). Turning to `c1ccc2c(c1)[nH]c1c2cc[n+]2cc3c(cc12)CCCC3`, the growth is -14.5% (active). The result for `NC(=O)c1ccc2c(c1)OCO2` reads 88.9% (inactive). For the compound `CC1=C(C)C(=O)OC([C@](C)(O)[C@]2(O)CC[C@@]3(O)[C@@H]4C[C@H]5O[C@]56CC=CC(=O)[C@]6(C)[C@H]4CC[C@]23COC(=O)c2ccc(C)o2)C1` (some centres undefined), the growth was -55.6% (active).

As for `CC[C@@H]1C(=O)N(C)c2cnc(Nc3ccc(C(=O)NC4CCN(C)CC4)cc3OC)nc2N1C1CCCC1`, the growth was -33.3% (active). On to `Nc1ccccc1C(=O)Nc1ccc(Cl)cc1Cl`, for which the growth was 94.5% (inactive). Consider `CC(=O)N=c1ccc2nc3c(cc(N)c4ccccc43)oc-2c1`, for which the growth was -44.5% (active).

In the case of `Brc1ccc(-c2nn(-c3ccccc3)cc2-c2nn[nH]n2)s1`, the growth was 98.8% (inactive). The result for `CC1=N[C@@H]2CN(C(=O)OC(C)(C)C)C[C@@H]2n2c1cc1ccccc1c2=O` reads 111% (inactive); that for `COc1ccc(OC)c(NC(=O)CCCCCCNC(=O)C(O)(O)C(F)(F)F)c1`, 22.6% (inactive); that for `CCC1=C[C@]2(C3CC(=O)N(c4ccccc4)C3=O)CC(C(C)(C)C)C[C@@H]2[C@@H]2C(=O)N(c3ccccc3)C(=O)[C@H]12` (some centres undefined), 90.2% (inactive).

As for `Cc1ccc(-c2nc(C(Cl)Cl)nc3cc(C)nn23)cc1`, the growth is -37.7% (active).

For the compound `C=C1CC[C@@H]2[C@](C)(COC(C)=O)[C@H](OC(C)=O)CC[C@@]2(C)[C@@H]1CC(Nc1ccc(S(=O)(=O)Nc2ncccn2)cc1)C1=CCOC1=O` (some centres undefined), the growth was -54% (active).

Turning to `Cn1c(-c2ccc(Br)cc2)c(O)c(=O)c2c(F)cccc21`, the growth was 39.7% (inactive). `COc1ccc(O)c(-c2cc(-c3ccccc3)c(C#N)c(=O)[nH]2)c1`: the growth was 92.8% (inactive).

Turning to `CC(=O)c1ccc(C)c(N)c1`, the growth is 104% (inactive). As for `CCOC(=O)c1cc2c(n1Cc1cc(OC)cc(OC)c1)-c1oncc1CCC2`, the growth was 22.4% (inactive). On to `CCOC(=O)c1cc(C(=O)c2cc(OC)c(OC)c(OC)c2)n2c1ccc1c3cccnc3ccc12`, for which the growth was 61.5% (inactive).

`Oc1ccc(O)c(-c2ccccc2)c1`: the growth is 33.2% (inactive). For the compound `COc1ccccc1CNc1nc(N)nc2[nH]c3ccc(O)cc3c12`, the growth is 45.2% (inactive).

For the compound `COc1cc2c3c(c(=O)oc2cc1OS(=O)(=O)c1ccc(C(F)(F)F)cc1)CCCCC3`, the growth is 67% (inactive).

Take `CCCCCCCCCN(CCCCCCCCC)C(C)C(=O)c1ccc2cc(Br)c3ccccc3c2c1` (centres undefined): the growth is 99.2% (inactive). With `CN1C(=O)N(C)C2C1NN=c1s/c(=C\c3ccc(Br)cc3)c(=O)n12` (centres undefined), the growth was 10.8% (inactive).

In the case of `CCOC(=O)C/C(=N\Nc1cc(=O)[nH]c2ccc(Br)cc12)C(=O)OCC`, the growth is 99.3% (inactive). As for `Cc1cc(N/N=C/c2ccccn2)nc2ccccc12`, the growth is -13.3% (active). On to `CCCCCCCCCCCCCCCCCCSC1=CC(=O)C(OC)=C(OC)C1=O`, for which the growth was 105% (inactive). As for `COc1cnc2c(c1)C(=O)c1c-2n(CCCNCC2CC2)c(=O)c2cc(F)ccc12`, the growth is -38.4% (active).

With `Clc1ccc(C2CC(c3cccc(Nc4ccncc4)c3)=NN2c2ccccc2)cc1` (centres undefined), the growth is 61.6% (inactive). Consider `COc1cc(/C=C/c2cc(O)c(C(C)=O)c(O)c2)cc2c1O[C@]1(C)CC[C@@H](O)C(C)(C)[C@H]1C2`, for which the growth is 77.6% (inactive). As for `COC1=CC(=O)c2ccccc2C1=O`, the figure is 32.7% (inactive); as for `CC(=O)c1c(C)nc(SCC(=O)Nc2ccc(Cl)cc2)n1-c1ccc(Cl)cc1`, 71.3% (inactive); as for `N=C(N)c1ccc(-c2ccc(-c3ccc(F)cc3)s2)s1`, -77% (active).

With `N/C(=N\C(N)=N\c1nc2ccccc2s1)c1ccncc1Cl`, the growth was 90.3% (inactive).

Take `O=C1N[C@H]2[C@H](CS[C@H]2CCCCC(=O)N(CCP(c2ccccc2)c2ccccc2)CCP(c2ccccc2)c2ccccc2)N1`: the growth is 33.8% (inactive).

For `COc1ccc(C=C2c3ccccc3-c3ccccc32)cc1`, the growth was 41.3% (inactive).

Values taken from PubChem BioAssay (NCI).
